Shown are actives, neighbours in structure and some others; about 6.5% of the full set was active somewhere.
PMK inhibit: blocks S. pneumoniae phosphomevalonate kinase; purified PMK, PK/LDH-coupled NADH absorbance 340 nm; inhibition, % at 10 µM; 0.49% of 65,000 active; AID 539;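 active = top-ranked compounds by inhibition in the single 10 µM screen, taking a fixed number of the strongest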
MK inhibit: inhibitors of Streptococcus pneumoniae mevalonate kinase; purified MK, PK/LDH-coupled NADH absorbance 340 nm; 0.48% of 65,000 active; inhibition, % at 10 µM;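 active = ranked among the strongest by inhibition in the single 10 µM screen, a fixed top-ranked set picked for dose follow-up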
DPM-DC inhibit: S. pneumoniae DPM-DC inhibition. purified DPM-DC, PK/LDH coupled NADH fluorescence. calls only at 10 µM. 0.49% of 65,000 active;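 active = the 320 compounds with the highest percent inhibition in the single-dose primary screen, excluding strongly autofluorescent ones, cut at about 32% in these data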;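 note: kinetic rate of NADH fluorescence loss reporting ADP formed by the decarboxylase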
A340 absorber: compound absorbs light at 340 nm; compound absorbance at 340 nm, fold over control; fold change at 10 µM; 65,000 tested, under 10 active; AID 708;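 active = at 10 µM dose, initial 340 nm absorbance at least 2 fold that of control wells; inactive = change under 2 fold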;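 note: initial absorbance extrapolated from kinetic A340 decline of NADH oxidation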
NADH enzymes: inhibition of NAD/NADH coupling enzymes, library profiling. coupled PK/LDH NADH assays, four targets. IC50, µM (doses to about 10 µM). 0.02% of 65,000 active;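 active = single-dose screening hits from any of four coupled enzyme assays that gave an IC50 when retested across doses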;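 note: the DPM-DC format reads NADH fluorescence rather than 340 nm absorbance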
Autofluor 339: intrinsic fluorescence of library compounds, ex339/em460 – biochemical, MLSMR library, data from DPM-DC assay, artefact control, profiling panel; AID 709; fluorescence fold increase at 10 µM; 5.5% of 65,000 active; compound autofluorescence, ex339/em460 nm, NADH buffer; active compounds read high; 1 = no-compound wells, NADH background;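 active = at 10 µM, mean starting fluorescence two-fold or more over control wells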;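 note: signal is the first read of a kinetic run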
A number is an active result.

Screening CC1CCc2sc3ncn4nc(C(=O)NCc5ccco5)nc4c3c2C1 (stereo not drawn) returned PMK inhibit inactive, MK inhibit inactive, DPM-DC inhibit inactive, A340 absorber inactive, NADH enzymes inactive and Autofluor 339 2.
CCOC(=O)Cn1c2ccccc2c2nc3ccccc3nc21 was read as PMK inhibit inactive, MK inhibit inactive, DPM-DC inhibit inactive, A340 absorber inactive, NADH enzymes inactive and Autofluor 339 2.89.
For O=c1c2c(nc3c(-c4cccc(Br)c4)c[nH]n13)CCCC2 the results were PMK inhibit inactive, MK inhibit inactive, DPM-DC inhibit inactive, A340 absorber inactive, NADH enzymes inactive and Autofluor 339 2.7.
Screening CCCc1[nH]nc2c1C(c1ccc(OC)c(Cn3nnc4ccccc43)c1)C(C#N)=C(N)O2 (stereo not drawn) returned PMK inhibit inactive, MK inhibit 51.0, DPM-DC inhibit inactive, A340 absorber inactive, NADH enzymes inactive and Autofluor 339 inactive.
Screening COC(=O)c1ccc(C2CC(=O)NC3=C2C(=O)CCC3)cc1 (stereo not drawn) returned PMK inhibit inactive, MK inhibit inactive, DPM-DC inhibit inactive, A340 absorber inactive, NADH enzymes inactive and Autofluor 339 inactive.
`C=CCOc1nc(-c2ccncc2)nc2ccccc12` gave PMK inhibit inactive, MK inhibit inactive, DPM-DC inhibit inactive, A340 absorber inactive, NADH enzymes inactive and Autofluor 339 inactive.
For CCOc1ccc2[nH]c3c(N4CCN(c5ccccn5)CC4)ncnc3c2c1 the results were PMK inhibit inactive, MK inhibit inactive, DPM-DC inhibit inactive, A340 absorber inactive, NADH enzymes inactive and Autofluor 339 2.67.
`COc1ccc2[nH]c(=O)c(CN(CCN(C)C)C(=O)NCc3ccccc3)cc2c1` gave PMK inhibit inactive, MK inhibit inactive, DPM-DC inhibit inactive, A340 absorber inactive, NADH enzymes inactive and Autofluor 339 3.8.
CCc1cc(N2CCOCC2)cc2c1[nH]c1ccccc12 was read as PMK inhibit inactive, MK inhibit inactive, A340 absorber inactive, NADH enzymes inactive and Autofluor 339 4.
`COc1ccc(-c2nc(C#N)c(NCCc3ccccc3)o2)cc1` gave PMK inhibit inactive, MK inhibit inactive, A340 absorber inactive, NADH enzymes inactive and Autofluor 339 3.6.
Screening CN1CCCc2cc3c(C(F)(F)F)cc(=O)oc3nc21 returned PMK inhibit inactive, MK inhibit inactive, A340 absorber inactive, NADH enzymes inactive and Autofluor 339 2.2.
For c1cncc(C2Nc3ccccc3-c3nc4ccccc4n32)c1 (stereo not drawn) the results were PMK inhibit inactive, MK inhibit inactive, DPM-DC inhibit inactive, A340 absorber inactive, NADH enzymes inactive and Autofluor 339 inactive.
`Cc1cc2n(n1)C(c1ccc(N(C)C)cc1)Nc1ccccc1-2` (stereo not drawn) gave PMK inhibit inactive, MK inhibit inactive, A340 absorber inactive, NADH enzymes inactive and Autofluor 339 3.7.
Screening COc1ccc(OCCC(=O)N2CCCCC2)cc1 returned PMK inhibit inactive, MK inhibit inactive, DPM-DC inhibit inactive, A340 absorber inactive, NADH enzymes inactive and Autofluor 339 inactive.
CCOc1ccc2[nH]c(=O)c(=O)[nH]c2c1 was read as PMK inhibit inactive, MK inhibit inactive, DPM-DC inhibit inactive, A340 absorber inactive, NADH enzymes inactive and Autofluor 339 2.2.
CC1(C)Cc2c(C#N)c(N3CCN(C(=O)c4ccccc4)CC3)nc(-c3ccco3)c2CS1 was read as PMK inhibit inactive, MK inhibit inactive, DPM-DC inhibit inactive, A340 absorber inactive, NADH enzymes inactive and Autofluor 339 inactive.
For CCN(CC)C(=O)C1CCCN(Cc2ccc(F)c(F)c2)C1 (stereo not drawn) the results were PMK inhibit inactive, MK inhibit inactive, DPM-DC inhibit inactive, A340 absorber inactive, NADH enzymes inactive and Autofluor 339 inactive.
Cc1cc(C)n2cc(CSC3=NCCS3)nc2n1 was read as PMK inhibit inactive, MK inhibit inactive, A340 absorber inactive, NADH enzymes inactive and Autofluor 339 4.8.
Cc1cc(C)c(S(=O)(=O)NCc2cn3c(C)csc3n2)c(C)c1 was read as PMK inhibit inactive, MK inhibit inactive, DPM-DC inhibit inactive, A340 absorber inactive, NADH enzymes inactive and Autofluor 339 inactive.
`O=C1CCC2CCCCC2(O)O1` (stereo not drawn) gave PMK inhibit inactive, MK inhibit inactive, DPM-DC inhibit inactive, A340 absorber inactive, NADH enzymes inactive and Autofluor 339 inactive.
Screening CC(C)c1nnc(NC(=O)c2cccs2)s1 returned PMK inhibit inactive, MK inhibit inactive, DPM-DC inhibit inactive, A340 absorber inactive, NADH enzymes inactive and Autofluor 339 inactive.
For c1ccc(-c2cc3c(-n4cccc4)ncnc3o2)cc1 the results were PMK inhibit inactive, MK inhibit inactive, DPM-DC inhibit inactive, A340 absorber inactive, NADH enzymes inactive and Autofluor 339 3.2.
O=C(O)c1ccccc1C(=O)NCc1ccccc1 was read as PMK inhibit inactive, MK inhibit inactive, DPM-DC inhibit inactive, A340 absorber inactive, NADH enzymes inactive and Autofluor 339 inactive.
Screening CN1CCN(C(=O)c2ccc(C(C)(C)C)cc2)CC1 returned PMK inhibit inactive, MK inhibit inactive, DPM-DC inhibit inactive, A340 absorber inactive, NADH enzymes inactive and Autofluor 339 inactive.
For CCCCC(=O)Nc1ccc(C(N)=O)cc1 the results were PMK inhibit inactive, MK inhibit inactive, DPM-DC inhibit active, A340 absorber inactive, NADH enzymes inactive and Autofluor 339 inactive.
`CCc1cc(=O)oc2c(C)c(O)c(CN(C)C)cc12` gave PMK inhibit inactive, MK inhibit inactive, A340 absorber inactive, NADH enzymes inactive and Autofluor 339 3.9.
For O=C(CN1c2cccc3cccc(c23)S1(=O)=O)NCc1ccc2c(c1)OCO2 the results were PMK inhibit inactive, MK inhibit inactive, DPM-DC inhibit inactive, A340 absorber inactive, NADH enzymes inactive and Autofluor 339 inactive.
Screening COc1ccc(CCn2c(=N)c(C(=O)NCc3ccco3)cc3c(=O)n4ccccc4nc32)cc1 returned PMK inhibit inactive, MK inhibit inactive, DPM-DC inhibit inactive, A340 absorber inactive, NADH enzymes inactive and Autofluor 339 inactive.
CCCCC(CC)Cn1c2nc3ccccc3nc2c2c(=N)oc(C)nc21 (stereo not drawn) was read as PMK inhibit inactive, MK inhibit inactive, A340 absorber inactive, NADH enzymes inactive and Autofluor 339 2.4.
Screening CC(C)c1cc(C(=O)Nc2ccc3c(c2)OCO3)no1 returned PMK inhibit inactive, MK inhibit inactive, DPM-DC inhibit inactive, A340 absorber inactive, NADH enzymes inactive and Autofluor 339 inactive.
